Our source for the binding signal values is publication PMC7862700, “An all-to-all approach to the identification of sequence-specific readers for epigenetic DNA modifications on cytosine”.

Common to all, as to test: DAPPL (digital affinity profiling via proximity ligation, sequencing); 10 mM Tris-HCl pH 7.5, 50 mM NaCl, 1 mM DTT, 4% glycerol, room temperature, 30 min; GST-TFs on glutathione beads, 16-mer random dsDNA library, 0.1% formaldehyde crosslink after washing; high values mean tight binding
What all share (settings): protein: recombinant; tags: N-terminal GST; dsDNA, one strand shown

The target of one assay is T1, ERF (Homo sapiens, UniProt P50548 1-548).
T1 sequence: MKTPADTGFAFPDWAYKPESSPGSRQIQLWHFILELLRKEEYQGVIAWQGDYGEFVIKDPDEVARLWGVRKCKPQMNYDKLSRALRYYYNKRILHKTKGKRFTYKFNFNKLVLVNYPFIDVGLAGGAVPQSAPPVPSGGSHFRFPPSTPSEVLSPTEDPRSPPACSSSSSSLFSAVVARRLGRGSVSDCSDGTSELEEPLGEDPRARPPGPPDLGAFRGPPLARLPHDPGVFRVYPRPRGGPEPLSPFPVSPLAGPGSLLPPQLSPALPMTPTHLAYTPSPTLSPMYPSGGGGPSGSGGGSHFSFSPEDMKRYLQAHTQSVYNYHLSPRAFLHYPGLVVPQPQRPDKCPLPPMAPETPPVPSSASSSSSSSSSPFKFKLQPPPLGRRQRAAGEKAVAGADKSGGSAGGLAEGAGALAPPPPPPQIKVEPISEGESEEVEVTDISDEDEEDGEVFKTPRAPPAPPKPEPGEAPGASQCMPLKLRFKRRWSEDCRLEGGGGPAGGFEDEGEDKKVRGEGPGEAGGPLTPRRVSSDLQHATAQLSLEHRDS
Put shortly: (§1)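 Sequencing on an Illumina NextSeq500 followed washing, crosslinking with 0.1% formaldehyde, proximity ligation (BsaI/T4 ligase, 1 h, 37 °C) and PCR amplification of pools that had been incubated for 30 min at room temperature with 200 nmole of a random double-stranded 16-mer DNA library in Tris/NaCl/DTT/glycerol buffer. Each pool held DNA-barcoded human transcription factors, expressed in yeast as GST fusions and captured on glutathione beads, plus a tag-only sample. Binding signal is a hexamer's read frequency for a factor divided by its frequency in the tag-only sample.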

A further assay has as its target T2, ETV3L (Homo sapiens, UniProt Q6ZN32 1-361).
T2 sequence: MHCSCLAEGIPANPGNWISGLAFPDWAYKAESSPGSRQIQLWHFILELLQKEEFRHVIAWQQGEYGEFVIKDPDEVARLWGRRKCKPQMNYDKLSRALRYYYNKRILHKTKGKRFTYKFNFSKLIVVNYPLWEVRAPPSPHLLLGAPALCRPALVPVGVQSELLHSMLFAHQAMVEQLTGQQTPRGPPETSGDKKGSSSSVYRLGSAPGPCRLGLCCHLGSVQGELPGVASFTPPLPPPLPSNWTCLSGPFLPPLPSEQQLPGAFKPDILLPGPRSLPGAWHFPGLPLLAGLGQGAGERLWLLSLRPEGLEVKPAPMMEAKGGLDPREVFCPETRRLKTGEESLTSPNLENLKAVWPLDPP
An outline of the steps:
as §1

The target of a further assay is T3, ETS2 (Homo sapiens, UniProt P15036 1-469).
T3 sequence: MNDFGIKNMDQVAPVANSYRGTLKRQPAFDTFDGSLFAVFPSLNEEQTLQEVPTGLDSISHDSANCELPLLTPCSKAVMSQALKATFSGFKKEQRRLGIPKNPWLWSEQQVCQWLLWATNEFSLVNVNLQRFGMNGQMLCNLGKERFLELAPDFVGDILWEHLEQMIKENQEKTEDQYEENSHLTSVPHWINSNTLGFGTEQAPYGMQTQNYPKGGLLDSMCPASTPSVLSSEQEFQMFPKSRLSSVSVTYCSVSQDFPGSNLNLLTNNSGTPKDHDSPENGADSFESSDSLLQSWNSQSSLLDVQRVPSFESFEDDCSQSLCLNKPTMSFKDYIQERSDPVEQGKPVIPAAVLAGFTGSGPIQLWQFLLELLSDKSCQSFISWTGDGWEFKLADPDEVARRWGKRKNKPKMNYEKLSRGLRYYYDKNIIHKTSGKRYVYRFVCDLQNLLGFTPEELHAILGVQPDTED
An outline of the steps: as §1

The next assay has as its target T4, SPDEF (Homo sapiens, UniProt O95238 1-335).
T4 sequence: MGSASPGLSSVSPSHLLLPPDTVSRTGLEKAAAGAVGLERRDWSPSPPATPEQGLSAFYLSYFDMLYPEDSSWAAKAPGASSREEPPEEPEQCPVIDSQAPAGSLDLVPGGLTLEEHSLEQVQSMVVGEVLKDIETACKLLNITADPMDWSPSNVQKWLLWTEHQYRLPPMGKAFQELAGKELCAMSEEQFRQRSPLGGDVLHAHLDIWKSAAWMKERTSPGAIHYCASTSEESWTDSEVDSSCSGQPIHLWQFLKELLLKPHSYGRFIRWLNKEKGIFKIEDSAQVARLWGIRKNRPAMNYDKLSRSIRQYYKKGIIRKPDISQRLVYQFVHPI
Put shortly: as §1

A further assay concerns the target T5, ETV7 (Homo sapiens, UniProt Q9Y603 1-341).
T5 sequence: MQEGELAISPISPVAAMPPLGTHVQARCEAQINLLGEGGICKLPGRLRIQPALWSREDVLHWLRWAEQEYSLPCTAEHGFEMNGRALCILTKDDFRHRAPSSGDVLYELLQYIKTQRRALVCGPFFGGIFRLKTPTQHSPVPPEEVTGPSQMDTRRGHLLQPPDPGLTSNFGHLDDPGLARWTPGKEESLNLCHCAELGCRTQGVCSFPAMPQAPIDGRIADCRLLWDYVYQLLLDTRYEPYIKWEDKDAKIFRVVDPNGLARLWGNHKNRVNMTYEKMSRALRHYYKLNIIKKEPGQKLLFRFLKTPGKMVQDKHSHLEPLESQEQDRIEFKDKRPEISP
Put shortly:
as §1

A further assay concerns the target T6, ELF5 (Homo sapiens, UniProt Q9UKW6-2 1-255).
T6 sequence: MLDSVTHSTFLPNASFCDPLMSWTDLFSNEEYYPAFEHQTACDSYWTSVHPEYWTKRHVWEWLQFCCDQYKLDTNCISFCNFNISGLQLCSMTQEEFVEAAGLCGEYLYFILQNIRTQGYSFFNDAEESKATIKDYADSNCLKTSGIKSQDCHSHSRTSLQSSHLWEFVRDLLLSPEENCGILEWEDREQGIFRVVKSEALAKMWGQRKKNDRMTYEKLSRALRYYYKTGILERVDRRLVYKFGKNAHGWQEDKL
An outline of the steps:
as §1

The next assay concerns the target T7, ETV3 (Homo sapiens, UniProt P41162-2 1-143).
T7 sequence: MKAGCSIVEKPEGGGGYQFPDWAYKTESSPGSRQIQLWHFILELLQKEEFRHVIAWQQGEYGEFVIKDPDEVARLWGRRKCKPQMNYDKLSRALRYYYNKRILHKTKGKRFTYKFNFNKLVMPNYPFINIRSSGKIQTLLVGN
An outline of the steps: as §1

Another assay concerns the target ETV6 (Homo sapiens, UniProt P41212 1-452). An outline of the steps:
as §1

Sequence of ETV6 (P41212 whole entry): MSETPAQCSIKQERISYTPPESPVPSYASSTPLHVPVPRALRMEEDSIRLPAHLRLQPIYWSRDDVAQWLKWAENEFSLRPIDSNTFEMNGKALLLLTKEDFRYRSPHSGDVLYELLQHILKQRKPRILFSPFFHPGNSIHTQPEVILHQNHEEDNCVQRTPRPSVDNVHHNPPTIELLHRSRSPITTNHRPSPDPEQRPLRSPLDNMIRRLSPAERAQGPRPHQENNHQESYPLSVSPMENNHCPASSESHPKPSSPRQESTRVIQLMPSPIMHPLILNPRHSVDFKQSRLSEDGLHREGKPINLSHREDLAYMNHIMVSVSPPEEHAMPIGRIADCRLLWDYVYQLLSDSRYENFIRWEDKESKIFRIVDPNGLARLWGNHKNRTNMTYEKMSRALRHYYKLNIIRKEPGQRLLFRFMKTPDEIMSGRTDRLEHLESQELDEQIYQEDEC

Consider GGAAGC, for which the binding signal in the assay with ERF is 1.43 fold enrichment (6-mer frequency, TF over GST control); with ETV3L it was 1.5 fold enrichment (6-mer frequency, TF over GST control); with ETS2 it was 1.6 fold enrichment (6-mer frequency, TF over GST control); with SPDEF, 1.55 fold enrichment (6-mer frequency, TF over GST control); in the assay with ETV7 it was 1.62 fold enrichment (6-mer frequency, TF over GST control); with ELF5 it was 1.95 fold enrichment (6-mer frequency, TF over GST control). Besides, the binding signal in the assay with ETV3 is 1.69 fold enrichment (6-mer frequency, TF over GST control); with ETV6 it was 1.92 fold enrichment (6-mer frequency, TF over GST control).

As for GCACTC, the binding signal was 1.39 fold enrichment (6-mer frequency, TF over GST control) with ERF; 1.33 fold enrichment (6-mer frequency, TF over GST control) with ETV3L; 1.23 fold enrichment (6-mer frequency, TF over GST control) in the assay with ETS2; 1.22 fold enrichment (6-mer frequency, TF over GST control) with SPDEF; 1.28 fold enrichment (6-mer frequency, TF over GST control) with ETV7; 1.27 fold enrichment (6-mer frequency, TF over GST control) in the assay with ELF5. Also, the binding signal with ETV3 is 1.28 fold enrichment (6-mer frequency, TF over GST control); with ETV6, 1.34 fold enrichment (6-mer frequency, TF over GST control).

Turning to CCTTCG, the binding signal was 1.36 fold enrichment (6-mer frequency, TF over GST control) with ERF; 1.36 fold enrichment (6-mer frequency, TF over GST control) with ETV3L; 1.3 fold enrichment (6-mer frequency, TF over GST control) with ETS2; 1.33 fold enrichment (6-mer frequency, TF over GST control) in the assay with SPDEF; 1.38 fold enrichment (6-mer frequency, TF over GST control) with ETV7; 1.24 fold enrichment (6-mer frequency, TF over GST control) with ELF5. Besides, the binding signal was 1.12 fold enrichment (6-mer frequency, TF over GST control) in the assay with ETV3 and 1.31 fold enrichment (6-mer frequency, TF over GST control) in the assay with ETV6.

Take CGTCTC: the binding signal with ERF was 1.49 fold enrichment (6-mer frequency, TF over GST control); with ETV3L, 1.71 fold enrichment (6-mer frequency, TF over GST control); with ETS2, 1.58 fold enrichment (6-mer frequency, TF over GST control); in the assay with SPDEF it was 1.35 fold enrichment (6-mer frequency, TF over GST control); with ETV7, 1.44 fold enrichment (6-mer frequency, TF over GST control); in the assay with ELF5, 1.38 fold enrichment (6-mer frequency, TF over GST control). The binding signal is 1.48 fold enrichment (6-mer frequency, TF over GST control) in the assay with ETV3 and 1.46 fold enrichment (6-mer frequency, TF over GST control) in the assay with ETV6.

As to CCACGA, the binding signal in the assay with ERF was 1.04 fold enrichment (6-mer frequency, TF over GST control); in the assay with ETV3L it was 1.09 fold enrichment (6-mer frequency, TF over GST control); with ETS2 it was 1.08 fold enrichment (6-mer frequency, TF over GST control); with SPDEF, 1.03 fold enrichment (6-mer frequency, TF over GST control); with ETV7, 1.17 fold enrichment (6-mer frequency, TF over GST control); with ELF5, 1.01 fold enrichment (6-mer frequency, TF over GST control). In addition, the binding signal with ETV3 was 1.02 fold enrichment (6-mer frequency, TF over GST control); with ETV6 it was 1.01 fold enrichment (6-mer frequency, TF over GST control).

For the sequence CGGTTT, the binding signal in the assay with ERF was 1.23 fold enrichment (6-mer frequency, TF over GST control); with ETV3L, 1.14 fold enrichment (6-mer frequency, TF over GST control); with ETS2 it was 1.2 fold enrichment (6-mer frequency, TF over GST control); with SPDEF, 1.36 fold enrichment (6-mer frequency, TF over GST control); with ETV7, 1.2 fold enrichment (6-mer frequency, TF over GST control); with ELF5 it was 1.31 fold enrichment (6-mer frequency, TF over GST control). Besides, the binding signal with ETV3 was 1.22 fold enrichment (6-mer frequency, TF over GST control); in the assay with ETV6, 1.23 fold enrichment (6-mer frequency, TF over GST control).

For AAAAGA, the binding signal in the assay with ERF is 1.24 fold enrichment (6-mer frequency, TF over GST control); with ETV3L, 1.1 fold enrichment (6-mer frequency, TF over GST control); with ETS2 it was 1.22 fold enrichment (6-mer frequency, TF over GST control); with SPDEF it was 1.1 fold enrichment (6-mer frequency, TF over GST control); in the assay with ETV7 it was 1.1 fold enrichment (6-mer frequency, TF over GST control); with ELF5, 1.13 fold enrichment (6-mer frequency, TF over GST control). Also, the binding signal in the assay with ETV3 was 1.07 fold enrichment (6-mer frequency, TF over GST control); with ETV6, 1.21 fold enrichment (6-mer frequency, TF over GST control).
